# Laboratory results as given in PubChem BioAssay (NCI).
# About 79,000 compounds went through this panel and 15% of them were active in at least one assay; those are over-represented in the sample as a whole. Calls of active or inactive are those of the source. No stated cut-off is given here; in the data, active means growth inhibition above about 70%; inactive means the rest.
# Assay: NCI Yeast Anticancer Drug Screen. Data for the mlh1 rad18 strain (AID 175)
# Settings: S. cerevisiae mlh1 rad18 strain growth inhibition; at 50.0 µM; active compounds read high
# Procedure, shortened: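 Vehicle-treated cultures served as the reference for growth inhibition in a yeast strain carrying DNA damage repair alterations exposed to each compound.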
row,Compound,growth inhibition
1,COc1cc2c(cc1OC)C(=O)C(C1CCCCC1)NC2 (stereo not given),30.4% (inactive)
2,COc1cc2c(cc1OC)C1C(=O)c3c(O)cc4c(c3OC1CO2)C=CC(C)(C)O4 (stereo not given),36.7% (inactive)
3,Fc1ccccc1-c1nc2ccccc2s1,28.3% (inactive)
4,CCOc1ccc(NC(=S)NC=C(C(N)=O)C(N)=O)cc1,-22.6% (inactive)
5,O=c1oc2ccccc2c(O)c1C(c1cccc(C(c2c(O)c3ccccc3oc2=O)c2c(O)c3ccccc3oc2=O)c1)c1c(O)c2ccccc2oc1=O,67.8% (inactive)
6,CCC(=O)Oc1cccc2ccccc12,-8.05% (inactive)
7,Cc1cc(C)nc(NS(=O)(=O)c2ccc(NC(=O)C(Cl)(Cl)Cl)cc2)n1,-39.8% (inactive)
8,OCC[N+]12CCCN1CCC2,-30.4% (inactive)
9,COc1ccc(/C=C/C(=O)N(C)C)cc1,-3.05% (inactive)
10,CCOC(=O)C(/C=N/C(=S)Nc1c(C)cccc1C)=C(/O)c1ccccc1,-33.4% (inactive)
11,CC(C)(C)NC(=O)c1cccc(C(=O)NC(C)(C)C)n1,-16.4% (inactive)
12,O=c1nc(OCCO)c([N+](=O)[O-])c(C(Cl)(Cl)Cl)[nH]1,92.3% (active)
13,Cc1ccc2c(c1-c1ccccc1)C(=O)OC2,-3.3% (inactive)
14,Cc1sc2nc3n(c(=O)c2c1C)N=C(c1ccc([N+](=O)[O-])cc1)CS3,-8.1% (inactive)
15,Cn1cc(-c2ccccc2)cc1-c1ccccc1,9.75% (inactive)
16,CCCCCCC1OCC(C)([N+](=O)[O-])CO1 (stereo not given),5.65% (inactive)
17,CN1Cc2ccccc2[C@H]2C(c3ccccc3)=NN(c3ccccc3)[C@H]21,37.2% (inactive)
18,CC(=O)OCC1OC(n2nc(C#N)c(C#N)n2)C(OC(C)=O)C1OC(C)=O (stereo not given),1.15% (inactive)
19,COc1ccc(OC)c(C(=O)C=C(C(F)(F)F)C(F)(F)F)c1,58.9% (inactive)
20,COc1ccc(S(=O)(=O)O)cc1NS(=O)(=O)c1ccc(C)cc1,-2.1% (inactive)

row,Compound,growth inhibition
1,COc1ccc2c3ccc4c(c3n(C)c2c1)C(=O)c1ccccc1C4=O,-46.1% (inactive)
2,Cc1cc(Cl)cc(CN(C)Cn2c(=O)cc[nH]c2=O)c1O,2.2% (inactive)
3,Cc1nc2sccn2c1C(=O)NC(=O)Nc1ccc(Cl)cc1,-16.1% (inactive)
4,N#CC(N)(C(=O)CCC(=O)Nc1cccc(Cl)c1)c1ccc(Cl)cc1 (stereo not given),2.15% (inactive)
5,COC(=O)c1nc(N)nc(C(=O)OC)c1C(=O)c1ccco1,26.5% (inactive)
6,CCOC(=O)/C(N=O)=C(/C)O,11.3% (inactive)
7,COC(=O)c1nc2nnc(N)n2c(-c2ccc(Cl)cc2)c1C,0.75% (inactive)
8,Clc1ccc(Nc2ncnc3oc(-c4ccccc4)c(-c4ccccc4)c23)cc1,4.65% (inactive)
9,Cc1cccc(NC(=O)/C(=N\NC(C)(C)C)C2NC(=S)NC2=O)c1C (stereo not given),-39.1% (inactive)
10,CC1(C)CC(=O)C2(C)C(C1O)C2C1C2C(O)C(C)(C)CC(=O)C21C (stereo not given),-16.1% (inactive)
11,N[C@@H](CCC(=O)NC(Cc1ccccc1)C(=O)NCP(=O)(O)O)C(=O)O (stereo not given in full),-55.4% (inactive)
12,NC1=NC=NCN1c1ccc(N)cc1,5.7% (inactive)
13,COC(=O)C1=CC(O)CCC1c1ccc(OC)cc1 (stereo not given),-19.2% (inactive)
14,Nc1nc(Sc2ccc([N+](=O)[O-])c3nonc23)c2[nH]cnc2n1,34.6% (inactive)
15,COC(=N)CC(=O)C(C)(C)C,-7.2% (inactive)
16,Cc1ncc([N+](=O)[O-])n1CCNC(=O)CCn1ccnc1[N+](=O)[O-],-22.9% (inactive)
17,C/C=C(/C)C(=O)O[C@H]1C[C@@H]2[C@@H](O)c3occ(C)c3C[C@]2(C)[C@@H](C)C1,90.2% (active)
18,CN1C/C(=C\c2ccc(C(=O)O)cc2)C(=O)/C(=C/c2ccc(C(=O)O)cc2)C1,19.7% (inactive)
19,CCCCSCc1nc2nc(Cl)c(Cl)nc2[nH]1,-9.25% (inactive)
20,CC(C)(C)NNC(=O)/C(=C/c1ccc(Oc2ccc(Cl)c(Cl)c2)cc1)NC(=O)c1ccccc1,16.1% (inactive)
